# Measured values reported in paper PMC5540273 (PLoS ONE, 2017).
# Tests used:
# [1] = test system: TYK2(JH1domain-catalytic);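 further: kd values determined as follow-up on hits from a single-replicate KINOMEscan panel screen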
# [2] = test system: AAK1; settings: concentration: 1 μM, replicates: in singlicate; n = 1
# [3] = test system: ABL1-nonphosphorylated; settings: concentration: 1 μM, replicates: in singlicate; n = 1
# [4] = test system: ABL1-phosphorylated; settings: concentration: 1 μM, replicates: in singlicate; n = 1
# 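Wherever %Inh is given: KINOMEscan kinase panel screen.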
compound,measurement,setting,value
C[C@@H]1CCN(C(=O)CO)C[C@@H]1N(C)c1ncnc2[nH]ccc12,Kd,[1],110 nM
same,%Inh,[2],8%
same,%Inh,[3],35%
same,%Inh,[4],0%
O=C(CCO)NCCn1ccc2ncnc(Nc3ccc(Oc4cccc(C(F)(F)F)c4)c(Cl)c3)c21,%Inh,[2],0%
same,%Inh,[3],24%
same,%Inh,[4],12%
CCc1nc(-c2cccc(C)c2)c(-c2ccnc(NC(=O)c3ccccc3)c2)s1,%Inh,[2],2%
same,%Inh,[3],24%
same,%Inh,[4],0%
Clc1cccc(-c2nc(Nc3ccncc3)c3ccccc3n2)c1 [GW873004],%Inh,[2],0%
same,%Inh,[3],51%
same,%Inh,[4],14%
Cc1ccc(C)c(NC(=O)NCCNc2ccnc(Nc3ccc(F)cc3)n2)c1 [GSK1379878],%Inh,[2],63%
same,%Inh,[3],0%
same,%Inh,[4],0%
CC(C)(C)c1ccc(-n2cnc3c(N)ncnc32)cc1 [SKF-97263],%Inh,[2],1%
same,%Inh,[3],0%
same,%Inh,[4],0%
CNc1nccc(-c2c(-c3ccc(F)cc3)ncn2CCCN2CCOCC2)n1 [SB-222516],%Inh,[2],0%
same,%Inh,[3],23%
same,%Inh,[4],0%
C[C@H]1CC[C@@H](C(=O)Nc2ccccc2)CN1c1cc(-c2ccc3c(N)n[nH]c3c2)nc(N)n1 [GSK2283293],%Inh,[2],23%
same,%Inh,[3],0%
same,%Inh,[4],8%
Cl.O=S(=O)(c1cccc(F)c1)c1ccc(Nc2ncnc3cc(Br)sc23)cc1Cl [GSK306886],%Inh,[2],16%
same,%Inh,[3],0%
same,%Inh,[4],0%
Oc1ccc2ncnc(Nc3ccc(OCc4ccccc4)cc3)c2c1 [GI262866],%Inh,[2],0%
same,%Inh,[3],0%
same,%Inh,[4],0%
Cc1ccc(NC(=O)c2cccc(C#N)c2)cc1-c1ccc(C(=O)Nc2ccncc2)cc1 [GSK1398463],%Inh,[2],73%
same,%Inh,[3],50%
same,%Inh,[4],10%
Clc1cc(Nc2ncnc3cc[nH]c23)ccc1OCc1ccccn1,%Inh,[2],7%
same,%Inh,[3],48%
same,%Inh,[4],0%
COc1ccc(Nc2nccc(N3CCC(NC(=O)Nc4ccc5c(c4)OCO5)C3)n2)cc1 (stereo not shown) [GSK1379745],%Inh,[2],3%
same,%Inh,[3],0%
same,%Inh,[4],0%
Fc1cccc(COc2ccc(Nc3ncnc4cc[nH]c34)cc2Cl)c1,%Inh,[2],4%
same,%Inh,[3],19%
same,%Inh,[4],21%
Cl.Fc1ccccc1COc1ccc(Nc2ncnc3ccc(-c4nnc(C(F)(F)F)o4)cc23)cc1Cl [GW424170],%Inh,[2],0%
same,%Inh,[3],0%
same,%Inh,[4],0%
Fc1ccc(-c2ncn(CCCNCc3ccccc3)c2-c2ccncc2)cc1,%Inh,[2],16%
same,%Inh,[3],25%
same,%Inh,[4],15%
Nc1nc(-c2ccc3c(N)n[nH]c3c2)cc(N2CCCCC2)n1 [GSK2228768],%Inh,[2],53%
same,%Inh,[3],0%
same,%Inh,[4],0%
Cc1cc(N2CCC(NS(=O)(=O)c3ccc(F)cc3)CC2)nc(Nc2cccc(C#N)c2)n1.O=C(O)C(F)(F)F [GSK1653537],%Inh,[2],9%
same,%Inh,[3],0%
same,%Inh,[4],0%
FC(F)(F)c1cc(Nc2nccc(-c3c(-c4ccc(Cl)cc4)nn4ncccc34)n2)ccc1Cl [GW829351],%Inh,[2],4%
same,%Inh,[3],42%
same,%Inh,[4],0%
CSc1ccc(NC2=C(c3ccccc3Cl)C(=O)NC2=O)cc1 [SB-342411],%Inh,[2],24%
same,%Inh,[3],0%
same,%Inh,[4],0%
COC(=O)c1c(-c2ccccc2)c2cc(Cl)ccc2c(=O)n1Cc1ccc(S(C)(=O)=O)cc1,%Inh,[2],18%
same,%Inh,[3],40%
same,%Inh,[4],0%
Cl.Cn1ccc(-c2cccc(Nc3ccnc4cc(-c5nccs5)ccc34)c2)n1 [GW525701],%Inh,[2],50%
same,%Inh,[3],0%
same,%Inh,[4],1%
Cn1ccc2ncnc(Nc3ccc(Oc4cccc(Cl)c4)c(Cl)c3)c21,%Inh,[2],27%
same,%Inh,[3],45%
same,%Inh,[4],15%
CCn1c(-c2ccncc2)nc2cnccc21 [SB-735216],%Inh,[2],0%
same,%Inh,[3],26%
same,%Inh,[4],0%
O=C(Nc1ccccc1F)NC1CCN(c2ccnc(Nc3ccc(F)cc3)n2)C1 (stereo not shown) [GSK1379722],%Inh,[2],0%
same,%Inh,[3],0%
same,%Inh,[4],0%
Cn1cc(-c2ccc3c(c2)CCN3C(=O)Cc2cccc(C(F)(F)F)c2)c2c(N)ncnc21 [GSK2606414],%Inh,[2],0%
same,%Inh,[3],0%
same,%Inh,[4],0%
Cc1ccc(O)cc1Nc1cc(C(F)(F)F)nc2ccc(-c3ccncc3)cc12 [GW630823],%Inh,[2],0%
same,%Inh,[3],21%
same,%Inh,[4],7%
Cn1ccc2ncnc(Oc3ccc(NC(=O)Nc4cccnc4)c(Cl)c3)c21,%Inh,[2],19%
same,%Inh,[3],23%
same,%Inh,[4],0%
Cc1cccc(-c2nc(Nc3ccc4[nH]nnc4c3)c3ccccc3n2)n1 [GW867587],%Inh,[2],0%
same,%Inh,[3],78%
same,%Inh,[4],47%
OCCOCCn1ccc2ncnc(Nc3ccc(Oc4cccc(Cl)c4)c(Cl)c3)c21,%Inh,[2],0%
same,%Inh,[3],24%
same,%Inh,[4],0%
FC(F)(F)c1ccc(-c2nn3ncccc3c2-c2ccnc(Nc3cccc(C(F)(F)F)c3)n2)cc1 [GW828205],%Inh,[2],1%
same,%Inh,[3],47%
same,%Inh,[4],30%
COc1ccc(NC(=O)Nc2ccc(C)c(-c3ccc(C(=O)Nc4ccncc4)cc3)c2)cc1 [GSK1398475],%Inh,[2],2%
same,%Inh,[3],0%
same,%Inh,[4],2%
Nc1nc(-c2ccc3c(N)n[nH]c3c2)cc(N2CCC[C@@H](C(=O)Nc3ccccc3)C2)n1.O=C(O)C(F)(F)F.O=C(O)C(F)(F)F [GSK2288359],%Inh,[2],38%
same,%Inh,[3],0%
same,%Inh,[4],0%
Fc1cccc(COc2ccc(Nc3ncnc4nn5ccccc5c34)cc2Cl)c1 [GW689066],%Inh,[2],0%
same,%Inh,[3],0%
same,%Inh,[4],0%
Fc1cccc(COc2ccc(Nc3ncnc4sc(-c5ccc[nH]5)cc34)cc2Cl)c1 [GW707818],%Inh,[2],0%
same,%Inh,[3],0%
same,%Inh,[4],0%
N#Cc1ccc(Oc2ccc(Nc3ncnc4cc[nH]c34)cc2Cl)cc1,%Inh,[2],14%
same,%Inh,[3],51%
same,%Inh,[4],6%
O=C(c1ccc(-c2cc(-c3c[nH]nc3-c3ccccn3)ccn2)cc1)N1CCCC1 [GW792479],%Inh,[2],12%
same,%Inh,[3],74%
same,%Inh,[4],59%
